system: VDR:RXRa (NR concentration 270 nM, RXRa partner concentration 90 nM); experiment: PBM binding z-score (relative to random genomic background probes); higher = stronger binding; sequences stand for … in GC…GCGATTGACAGCGTAGAATGAAGG
Protocol: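 Protein-binding microarray (Agilent 4x180K custom design, double-stranded 60-nt probes: 5' GC cap, 34-nt variable region, 24-nt constant primer region; full probe sequence given). Purified or IVT nuclear receptor:RXRα heterodimers (3:1 NR:RXRα, mostly 270:90 nM) or homodimers were incubated for 1 h in PBS with 2% milk and no ligand, then detected with Alexa488 antibodies. Fluorescence from o1-orientation probes (~5 replicates averaged) was converted to z-scores against 500 random hg19 background probes. Variable regions are seed direct-repeat (DR0–DR5) sites, all their single-nucleotide variants and half-site ablations.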

Row | Sequence | PBM binding z-score
1 | CGAACTAGGTCATTGCCAGGACAGTGAATAGTAA | 2.42
2 | CTCGAAAGGTCGGTTGTGGTGAGTATACGGATAA | 1.05
3 | TCGAGTATGTTAGTCGGGGCATTCAGCCAACATA | 0.158
4 | TCTGGTTGGTCACGGAGGTCACACACGACGGGTA | 5.92
5 | AATACAGGGTCATCGTAGGCCAGATTACGCACAG | 5.22
6 | CCTCGGAGGACAACACGAGGTCAGAGCTGCCAGA | 2.72
7 | CGTCCAAGGTCAAAGGTCAGTGATGAGATGACGG | 6.62
8 | GCTGCTAGGTCAACTGATGGTTAGCTAAAGCTCG | 1.39
9 | CGTCCAAGGTCAATGCTAGGTCATTGAAAGCATT | 5.84
10 | CGAACGAGGGCATGAGTTGATAGCTAATGCCGAT | 1.37
11 | GGAACGAGGGCGAAGTTGATAGCATCTGTCGACG | -0.285
12 | ATCGAAAGGTTGAAGGTGAGTATACCCACCCGAA | 0.806
13 | ACGATTAGTTGAGACGAGGGCAACCGATAGGTTG | 0.249
14 | CGTCAACGTTCAAGGTAACGTAACAGAAAGCAGC | -0.14
15 | TCATATAGGTAAAACAGGTGAAAGTCGGCATCTA | 1.17
16 | ATATGTAGGTTACCTCCGGGTCATTCAGGCTATG | 4.01
17 | ATATGTAGGTTAAGGGTCCTTCAGGTTGGTTCGC | 1.67
18 | AGCTCTAGGTAAAGTTCAGTGAAAGATCGATAGA | 1.08
19 | CCTACTGGGCCAAGGTCATTTATCAGTCAAAGCA | 3.13
20 | TAGCCTAGGGCATTGGGCCAGTATAGTACGCATC | -0.414

Row | Sequence | PBM binding z-score
21 | GATACAGGGTCAGCTAGGGGCCAGAGTATGGAAA | 3.31
22 | ATCTCTAGGTAACACTCAGTTCAGTGAAGAACGC | 1.97
23 | ATCTCTAGGTAAGATTCAGTTCAGTGAAGAACGC | 0.961
24 | ATATGTAGGTTATATCCGGGTCATTCAGGCTATG | 4.11
25 | TCATCTAGGTAATACAGGTGAAAGTCGGCATCTA | 0.916
26 | TCATATAGGTAAAAGGTGAAAGACGGTGTGGTAA | 1.57
27 | TCTGCTAGTTCAACGATGGTCAGCTAATCTGCTA | 0.196
28 | CCTAGCAGGCCAATCTGGGTCACGCAAGGCTTGA | 1.14
29 | CCTATTAGTTGACGATAAGGGCAACCGAAGCTCG | 0.128
30 | ATACCAAGGTGATCGTGAGGTTGTTGATACTAAC | 0.679
31 | CCTGATAGGTCATGGTCAGCTAATCTACAGTATG | 2.95
32 | CAGACTAGGTCAGGGCCAGTATAGGAGGAACGTT | -0.0309
33 | TAACCTAGGTCATGGGCCAGTATACCACGCGAAC | 2.88
34 | TCATATAGGTAAATGCTAGGTGAAAGACCGATCT | 0.73
35 | TAGTCTAGGTCATTGGGCCAGTATAGTACGCATC | 2.5
36 | CCTTACGGGTCACGAGGTTACAGCACGACGAGCG | 5.28
37 | CAAACTAGGTCACCGGAAGGTCAGAGTCCGCATG | 4.86
38 | CCTACTCGGCCATCAGGTCATTGATATCAACGTT | 2.37
39 | TCTTGTAGATCAATTGAGGTTAAGAAAGTGCGCT | 1.86
40 | TCATATAGGTAACGGTGAAAGTCGAACGATATGA | 0.164

Reference: the supplement of paper PMC6555819
